The target in assay [1] is T1, Serine/threonine-protein kinase TBK1 (Homo sapiens) (UniProt Q9UHD2).
T1 sequence (whole entry): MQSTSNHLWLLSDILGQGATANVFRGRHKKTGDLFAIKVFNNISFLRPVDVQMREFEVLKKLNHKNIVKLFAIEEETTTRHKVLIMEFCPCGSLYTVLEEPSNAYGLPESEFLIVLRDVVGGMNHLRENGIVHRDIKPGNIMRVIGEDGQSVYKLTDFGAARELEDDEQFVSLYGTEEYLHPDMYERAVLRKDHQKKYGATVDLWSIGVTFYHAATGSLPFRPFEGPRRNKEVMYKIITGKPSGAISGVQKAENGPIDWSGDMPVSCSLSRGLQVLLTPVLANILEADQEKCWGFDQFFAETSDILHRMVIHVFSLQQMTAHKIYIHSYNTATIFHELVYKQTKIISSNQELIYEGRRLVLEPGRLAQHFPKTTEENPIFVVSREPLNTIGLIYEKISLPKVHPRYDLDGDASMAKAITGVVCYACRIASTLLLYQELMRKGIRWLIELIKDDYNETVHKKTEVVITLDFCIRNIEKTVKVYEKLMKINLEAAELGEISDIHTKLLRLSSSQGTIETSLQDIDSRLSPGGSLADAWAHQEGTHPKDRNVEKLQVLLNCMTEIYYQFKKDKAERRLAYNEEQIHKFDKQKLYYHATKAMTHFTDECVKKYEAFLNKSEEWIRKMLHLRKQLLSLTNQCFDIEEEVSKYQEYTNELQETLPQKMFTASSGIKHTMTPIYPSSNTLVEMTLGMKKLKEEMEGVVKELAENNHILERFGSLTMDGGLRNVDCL
The conditions noted are these: at 10 µM.

In assay [2] the target is T2, TGF-beta receptor type-1 (Homo sapiens) (UniProt P36897).
T2 sequence (whole entry): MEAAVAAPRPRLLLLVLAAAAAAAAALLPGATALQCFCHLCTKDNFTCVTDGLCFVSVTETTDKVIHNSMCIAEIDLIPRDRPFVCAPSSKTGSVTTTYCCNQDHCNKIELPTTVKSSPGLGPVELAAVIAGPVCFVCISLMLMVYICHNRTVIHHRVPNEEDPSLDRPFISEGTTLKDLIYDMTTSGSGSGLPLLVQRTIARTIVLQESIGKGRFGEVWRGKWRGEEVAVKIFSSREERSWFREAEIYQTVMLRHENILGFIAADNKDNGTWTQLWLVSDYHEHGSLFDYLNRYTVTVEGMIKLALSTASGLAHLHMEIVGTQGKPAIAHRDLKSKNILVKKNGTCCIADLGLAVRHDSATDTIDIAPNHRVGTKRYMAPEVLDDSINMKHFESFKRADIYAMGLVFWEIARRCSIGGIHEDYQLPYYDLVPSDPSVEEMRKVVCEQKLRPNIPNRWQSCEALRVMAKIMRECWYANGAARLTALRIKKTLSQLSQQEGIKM
The conditions noted are these: at 1 µM.

Assay [3] has as its target T2, TGF-beta receptor type-1 (Homo sapiens). The conditions noted are these: at 10 µM.
The target of assay [4] is Insulin-like growth factor 1 receptor (Homo sapiens) (UniProt P08069). The conditions noted are these: at 1 µM.
The target is the same in assay [5]. The conditions noted are these: at 10 µM.
Assay [6] concerns the target T3, Inhibitor of nuclear factor kappa-B kinase subunit alpha (Homo sapiens) (UniProt O15111).
T3 sequence (whole entry): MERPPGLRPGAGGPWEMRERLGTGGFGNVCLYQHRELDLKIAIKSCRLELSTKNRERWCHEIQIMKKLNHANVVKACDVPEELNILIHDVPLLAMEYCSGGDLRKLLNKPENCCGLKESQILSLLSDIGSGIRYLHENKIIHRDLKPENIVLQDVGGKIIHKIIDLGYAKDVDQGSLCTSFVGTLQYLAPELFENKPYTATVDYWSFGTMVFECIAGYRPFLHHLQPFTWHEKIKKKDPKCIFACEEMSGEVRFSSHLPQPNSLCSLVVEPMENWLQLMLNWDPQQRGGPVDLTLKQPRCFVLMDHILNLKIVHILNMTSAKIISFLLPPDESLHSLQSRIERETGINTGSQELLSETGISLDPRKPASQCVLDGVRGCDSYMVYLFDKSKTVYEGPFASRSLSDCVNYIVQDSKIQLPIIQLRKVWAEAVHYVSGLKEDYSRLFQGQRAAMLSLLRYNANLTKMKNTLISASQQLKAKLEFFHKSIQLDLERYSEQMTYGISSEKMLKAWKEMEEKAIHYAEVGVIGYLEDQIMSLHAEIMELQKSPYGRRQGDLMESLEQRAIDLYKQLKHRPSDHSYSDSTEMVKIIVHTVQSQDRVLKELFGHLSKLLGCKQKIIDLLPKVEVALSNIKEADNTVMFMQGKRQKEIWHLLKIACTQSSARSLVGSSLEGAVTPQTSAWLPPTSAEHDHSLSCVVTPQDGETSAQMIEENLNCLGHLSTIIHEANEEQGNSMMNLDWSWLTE
The settings on record: at 1 µM.

For assay [7], the target named is T3, Inhibitor of nuclear factor kappa-B kinase subunit alpha (Homo sapiens). The conditions noted are these: at 10 µM.
For assay [8], the target named is T4, Inhibitor of nuclear factor kappa-B kinase subunit beta (Homo sapiens) (UniProt O14920).
T4 sequence (whole entry): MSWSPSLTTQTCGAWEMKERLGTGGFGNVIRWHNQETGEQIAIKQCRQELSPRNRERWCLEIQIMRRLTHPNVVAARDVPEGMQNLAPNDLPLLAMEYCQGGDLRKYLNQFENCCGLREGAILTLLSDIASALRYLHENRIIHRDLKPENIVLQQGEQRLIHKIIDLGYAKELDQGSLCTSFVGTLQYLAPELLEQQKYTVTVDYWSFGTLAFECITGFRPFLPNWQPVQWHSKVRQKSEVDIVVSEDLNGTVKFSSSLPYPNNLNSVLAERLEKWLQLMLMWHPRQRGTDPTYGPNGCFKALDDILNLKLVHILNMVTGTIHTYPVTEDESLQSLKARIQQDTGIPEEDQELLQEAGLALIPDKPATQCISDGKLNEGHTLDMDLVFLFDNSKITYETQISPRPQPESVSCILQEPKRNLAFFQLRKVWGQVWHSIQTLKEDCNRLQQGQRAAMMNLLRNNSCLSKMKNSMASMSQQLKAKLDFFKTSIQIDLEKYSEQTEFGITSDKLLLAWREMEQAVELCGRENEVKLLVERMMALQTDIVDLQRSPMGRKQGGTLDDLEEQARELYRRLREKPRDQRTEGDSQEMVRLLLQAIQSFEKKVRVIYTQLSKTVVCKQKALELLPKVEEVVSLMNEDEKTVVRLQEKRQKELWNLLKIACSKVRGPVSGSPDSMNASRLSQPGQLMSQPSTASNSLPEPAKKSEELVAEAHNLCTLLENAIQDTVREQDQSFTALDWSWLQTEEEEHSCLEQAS
The conditions noted are these: at 1 µM.

The target of assay [9] is T4, Inhibitor of nuclear factor kappa-B kinase subunit beta (Homo sapiens). The settings on record: at 10 µM.
The target in assay [10] is Insulin receptor (Homo sapiens) (UniProt P06213). The conditions noted are these: at 1 µM.

By residual activity is commonly meant the signal under treatment as a percentage of the control signal.

Insulin-like growth factor 1 receptor (Homo sapiens), sequence (P08069 31-736 limits assumed): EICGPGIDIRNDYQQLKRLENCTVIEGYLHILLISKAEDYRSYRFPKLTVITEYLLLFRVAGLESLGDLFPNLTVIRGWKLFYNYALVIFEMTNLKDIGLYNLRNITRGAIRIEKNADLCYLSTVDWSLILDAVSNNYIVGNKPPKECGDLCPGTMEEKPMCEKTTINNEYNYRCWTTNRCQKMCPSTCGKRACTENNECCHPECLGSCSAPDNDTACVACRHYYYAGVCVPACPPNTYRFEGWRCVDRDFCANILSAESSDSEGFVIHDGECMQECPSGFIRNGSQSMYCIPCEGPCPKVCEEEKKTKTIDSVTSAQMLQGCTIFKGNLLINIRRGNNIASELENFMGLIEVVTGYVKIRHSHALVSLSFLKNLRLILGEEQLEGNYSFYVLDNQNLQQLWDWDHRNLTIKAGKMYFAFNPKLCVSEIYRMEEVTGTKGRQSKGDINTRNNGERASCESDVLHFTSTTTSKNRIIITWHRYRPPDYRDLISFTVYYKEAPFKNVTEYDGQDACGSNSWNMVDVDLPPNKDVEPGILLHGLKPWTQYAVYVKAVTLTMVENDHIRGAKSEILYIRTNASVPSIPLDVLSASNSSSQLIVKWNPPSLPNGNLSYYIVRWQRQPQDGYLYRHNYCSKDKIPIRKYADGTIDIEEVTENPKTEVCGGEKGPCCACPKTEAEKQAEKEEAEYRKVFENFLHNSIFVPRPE
Insulin-like growth factor 1 receptor (Homo sapiens), sequence (P08069 741-1367 limits assumed): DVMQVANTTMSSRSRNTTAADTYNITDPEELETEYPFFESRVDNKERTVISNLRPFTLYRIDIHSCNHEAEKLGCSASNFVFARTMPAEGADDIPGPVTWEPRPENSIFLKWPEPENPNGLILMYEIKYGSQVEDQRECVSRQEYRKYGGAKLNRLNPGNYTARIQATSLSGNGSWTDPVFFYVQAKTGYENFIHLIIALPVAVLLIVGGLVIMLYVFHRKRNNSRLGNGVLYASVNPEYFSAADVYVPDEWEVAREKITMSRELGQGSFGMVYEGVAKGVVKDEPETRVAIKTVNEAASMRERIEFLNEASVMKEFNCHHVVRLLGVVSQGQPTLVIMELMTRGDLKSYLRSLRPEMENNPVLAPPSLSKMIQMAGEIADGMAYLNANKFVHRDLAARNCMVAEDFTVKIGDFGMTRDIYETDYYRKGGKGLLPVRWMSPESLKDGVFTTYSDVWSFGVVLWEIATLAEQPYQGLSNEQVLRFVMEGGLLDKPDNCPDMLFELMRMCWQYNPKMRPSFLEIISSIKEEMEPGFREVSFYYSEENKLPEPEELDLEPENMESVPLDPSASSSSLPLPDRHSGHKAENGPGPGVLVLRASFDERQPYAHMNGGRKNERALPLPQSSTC
Insulin receptor (Homo sapiens), sequence (P06213 28-758 limits assumed): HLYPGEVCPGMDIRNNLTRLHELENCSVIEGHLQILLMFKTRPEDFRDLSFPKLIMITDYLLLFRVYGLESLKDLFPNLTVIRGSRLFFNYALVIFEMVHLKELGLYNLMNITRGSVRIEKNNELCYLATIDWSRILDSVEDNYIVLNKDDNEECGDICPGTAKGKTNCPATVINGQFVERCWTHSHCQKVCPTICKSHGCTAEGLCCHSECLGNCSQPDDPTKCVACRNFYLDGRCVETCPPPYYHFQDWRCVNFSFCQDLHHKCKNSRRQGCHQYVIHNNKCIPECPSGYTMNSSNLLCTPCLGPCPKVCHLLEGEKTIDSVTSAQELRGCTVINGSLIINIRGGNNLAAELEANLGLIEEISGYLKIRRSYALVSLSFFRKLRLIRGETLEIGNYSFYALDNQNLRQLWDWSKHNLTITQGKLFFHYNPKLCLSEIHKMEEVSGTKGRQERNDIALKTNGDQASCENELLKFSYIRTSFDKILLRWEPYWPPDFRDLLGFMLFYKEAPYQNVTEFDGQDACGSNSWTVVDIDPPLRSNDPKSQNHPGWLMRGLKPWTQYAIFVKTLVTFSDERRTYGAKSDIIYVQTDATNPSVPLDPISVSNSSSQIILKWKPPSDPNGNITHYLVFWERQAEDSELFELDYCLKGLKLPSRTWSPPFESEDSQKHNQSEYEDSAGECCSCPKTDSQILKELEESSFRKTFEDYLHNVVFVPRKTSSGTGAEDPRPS
Insulin receptor (Homo sapiens), sequence (P06213 763-1382 limits assumed): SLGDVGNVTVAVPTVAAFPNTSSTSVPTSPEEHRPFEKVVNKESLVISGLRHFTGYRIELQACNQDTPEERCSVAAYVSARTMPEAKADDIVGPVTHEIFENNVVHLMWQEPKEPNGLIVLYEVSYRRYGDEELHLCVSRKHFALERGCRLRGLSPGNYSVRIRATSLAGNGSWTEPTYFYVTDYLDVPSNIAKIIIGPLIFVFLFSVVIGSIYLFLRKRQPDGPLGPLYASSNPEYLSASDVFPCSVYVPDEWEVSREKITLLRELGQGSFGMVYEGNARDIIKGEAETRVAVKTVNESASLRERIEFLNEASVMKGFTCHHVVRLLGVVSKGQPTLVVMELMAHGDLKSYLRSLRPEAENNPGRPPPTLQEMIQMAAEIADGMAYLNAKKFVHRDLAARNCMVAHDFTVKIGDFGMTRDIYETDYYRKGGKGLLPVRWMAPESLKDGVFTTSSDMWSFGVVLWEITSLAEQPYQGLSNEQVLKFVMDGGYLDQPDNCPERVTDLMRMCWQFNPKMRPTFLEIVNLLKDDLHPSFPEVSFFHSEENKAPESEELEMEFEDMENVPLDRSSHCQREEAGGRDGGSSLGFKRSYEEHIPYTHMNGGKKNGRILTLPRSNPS

For `Oc1ccc(-c2nc(-c3ccc(F)cc3)c(-c3ccncc3)[nH]2)cc1`, the residual activity was found to be 85% in [1]; 100% in assay [2]; 40% in [3]; 122% in [4]; 123% in [5]; 90% in assay [6]. For the same molecule, the residual activity worked out at 59% in assay [7], 120% in assay [8], 91% in assay [9] and 136% in [10].

The values above are taken from ChEMBL document CHEMBL2218924, “A broad activity screen in support of a chemogenomic map for kinase signalling research and drug discovery” (Biochem J, 2013).
